Source: PubChem BioAssay (NCATS)
Records with an inconclusive call do not appear. A call without a number means that no potency is given here. Activity calls are given as the source filed them. Calls follow the shape of the dose curve; as a rule, active = well fitted inhibition curve with a large enough effect; inconclusive = small, poorly fitted or top-dose-only effect; inactive = no such curve, though single readings can be large or run the other way.

biological target: Protein phosphatase 1D (Homo sapiens) (UniProt O15297); assay: RapidFire Mass Spectrometry qHTS Assay for Modulators of WT P53-Induced Phosphatase 1 (WIP1) (AID 1347424); settings: WIP1 dephosphorylation of phosphopeptide, RapidFire MS; series mostly up to 63 µM
Sequence (O15297 whole entry, looked up): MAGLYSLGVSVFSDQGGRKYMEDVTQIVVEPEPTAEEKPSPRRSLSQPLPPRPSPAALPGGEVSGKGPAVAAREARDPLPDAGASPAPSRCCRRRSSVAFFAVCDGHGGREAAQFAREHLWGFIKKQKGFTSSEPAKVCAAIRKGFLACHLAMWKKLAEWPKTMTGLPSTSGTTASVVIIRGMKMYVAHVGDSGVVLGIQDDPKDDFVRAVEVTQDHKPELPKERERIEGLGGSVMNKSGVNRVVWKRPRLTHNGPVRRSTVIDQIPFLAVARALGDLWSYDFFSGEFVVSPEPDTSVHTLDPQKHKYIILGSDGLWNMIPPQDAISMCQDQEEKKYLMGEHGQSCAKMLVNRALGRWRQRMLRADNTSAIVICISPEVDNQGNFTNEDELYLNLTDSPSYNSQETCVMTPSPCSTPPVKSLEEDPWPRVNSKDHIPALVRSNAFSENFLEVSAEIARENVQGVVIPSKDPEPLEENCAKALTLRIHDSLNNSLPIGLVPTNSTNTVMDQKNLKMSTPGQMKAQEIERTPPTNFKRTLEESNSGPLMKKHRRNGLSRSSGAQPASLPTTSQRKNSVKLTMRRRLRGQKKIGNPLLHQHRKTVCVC
Source text: Assay Provider (PI): Nathan Coussens Ph. D.
National Center for Advancing Translational Sciences (NCATS), Rockville, MD
National Institute of Health (NIH), Bethesda, Maryland
WT P53-Induced Phosphatase 1 (WIP1) is a member of the magnesium-dependent serine/threonine protein phosphatase (PPM) family and is induced by P53 in response to DNA damage. In several human cancers, the WIP1 protein is overexpressed, which is generally associated with a worse prognosis. Although WIP1 is an attractive therapeutic target, no potent, selective, and bioactive small-molecule modulator with favorable pharmacokinetics has been reported. Phosphatase enzymes are among the most challenging targets for small molecules because of the difficulty of achieving both modulator selectivity and bioavailability. Another major obstacle has been the availability of robust and physiologically relevant phosphatase assays that are suitable for high-throughput screening.
Here, we describe two orthogonal biochemical WIP1 activity assays that utilize phosphopeptides from native WIP1 substrates. We optimized a RapidFire MS assay to quantify the enzymatically dephosphorylated peptide reaction product in a 384-well format. Additionally, a redshifted Rhodamine-PBP fluorescence assay was optimized in a 1,536-well format to enable real-time WIP1 activity measurements through the detection of the orthogonal reaction product, Pi. We validated these two optimized assays by quantitative high-throughput screening against the National Center for Advancing Translational Sciences (NCATS) Pharmaceutical Collection and used secondary assays to confirm and evaluate inhibitors identified in the primary screen.
SEQUENCE No. (e.g., 1, 2, 3, etc.); […] (e.g., Cells, Incubation, Reagent, etc.); VALUE; DESCRIPTION
1; Reagent; 50 uL; dispensed assay buffer: 0.1% formic acid in water (10 uL : 40 uL) solution in column 1
3; Library Compounds; 63 nL; library compounds in DMSO, columns 3-24
4; Control Compounds; 63 nL; DMSO in wells I-P, columns 1-2, GSK830371 (10 uM, final) in wells A-H, column 2
5; Time; 1 hr; incubation
6; Substrate; 2 uL; VEPPL-pS-QETFS (10 uM) in assay buffer, column 2-24
7; Time; 5 min; incubation
8; Reagent; 2 uL; 0.5% formic acid in water, columns 2-24
9; Reagent; 38 uL; VEPPL-S-QETF*S in 0.1% formic acid, columns 2-24
10; Detection; mass spec; RapidFire mass spectrometry
NOTES (numbers refer to sequence above)
1, 2, 6; dispensed reagent in White Nunc 384-well PP microplates (264573); assay buffer: 50 mM Tris-HCl pH 7.5, 30 mM MgCl2, 1 mM TCEP, 0.1 mM EGTA, 75 ug/mL BSA.
2, 6, 8, 9; Dispensed with BioRaptr (Beckman Coulter)
2, 6, 9; Final concentrations: 10 nM WIP1; 2 uM VEPPL-pS-QETFS; 1 uM VEFFL-S-QETF*S
3 & 4; Kalypsys Pintool transfer (Wako USA), Tip wash sequence: water, DMSO, methanol, 20 sec vacuum dry.
5 & 7; incubation at room temperature
10; RapidFire mass spectrometry read using the Agilent RapidFire 360 (Clausse, 2019)
Clausse V, et al. Physiologically relevant orthogonal assay for the discovery of small-molecule modulators of WIP1 […] in high-throughput screens. J Biol Chem. 2019, 294(46): 17654-17668. doi:10.1074/jbc.RA119.010201

SMILES | Potency
CO[C@@]1(NC(=O)CSC[C@@H](N)C(=O)O)C(=O)N2C(C(=O)O)=C(CSc3nnnn3C)CS[C@@H]21 | inactive
CCCc1ccc(OCC(=O)N2CCN(C(=O)COc3ccc(CCC)cc3OC)CC2)c(OC)c1 | inactive
Nc1c2ccccc2nc2ccccc12 | inactive
CC(=O)O[C@H]1CC[C@@]2(C)C(=CC[C@@H]3[C@@H]2CC[C@]2(C)C(C(C)=O)=CC[C@@H]32)C1 | inactive
C[C@H](CN1CCCC1)C(=O)c1ccc(C(F)(F)F)cc1 | inactive
CCCC(=O)O[C@]1(C(=O)CC)CC[C@H]2[C@@H]3CCC4=CC(=O)CC[C@]4(C)[C@H]3[C@@H](O)C[C@@]21C | inactive
N#CSCC(=O)O | inactive
O=C(O)Cn1c(=O)n(Cc2ccc(Br)cc2F)c(=O)c2ccc(Cl)cc21 | inactive
C[C@@H](C1=C(CCN(C)C)Cc2ccccc21)c1ccccn1 | inactive
O=C1c2ccccc2CCc2ccccc21 | inactive
O=C(NN1CCCC1)NS(=O)(=O)c1ccc(Cl)cc1 | inactive
Cc1ccc(C(=O)Oc2ccc(C(O)CNC(C)(C)C)cc2OC(=O)c2ccc(C)cc2)cc1 (stereo not given) | inactive
CCCCC(=O)OCC(=O)[C@H]1[C@H](C)C[C@H]2[C@@H]3C[C@H](F)C4=CC(=O)C=C[C@]4(C)[C@@]3(F)[C@@H](O)C[C@@]21C | inactive
CN1C(CSCC(F)(F)F)Nc2cc(Cl)c(S(N)(=O)=O)cc2S1(=O)=O (stereo not given) | inactive
CO/N=C(/C(=O)N[C@@H]1C(=O)N2C(C(=O)[O-])=C(C[n+]3ccn4ncccc43)CS[C@H]12)c1nsc(N)n1 | inactive
O=C1CCCc2c(O)cccc21 | inactive
CCN1CCN(c2cc(-c3ccc(F)cc3)c3c(n2)CCCCCC3)CC1 | inactive
CC1CCCCN1CCCOC(=O)c1ccc(OC2CCCCC2)cc1 (stereo not given) | inactive
CC(CC(C#N)(c1ccccc1)C(C)C)N(C)C (stereo not given) | inactive
CC(=O)Nc1ccc(S(=O)(=O)Nc2cc(C)on2)cc1 | inactive

SMILES | Potency
O=C(O)c1ccccc1S | inactive
CCOC(=O)N1CCC(Nc2ccc(Cl)cc2N)CC1 | inactive
Cc1ccc(CCn2c3c(c4cc(Cl)ccc42)CN(C)CC3)cn1 | inactive
CO[C@@H]1[C@@H](O[C@@H]2O[C@H](C)[C@@H](O[C@H]3C[C@@](C)(O)[C@@H](O)[C@H](C)O3)[C@H](N(C)C)[C@H]2O)[C@@H](CC=O)C[C@@H](C)[C@@H](O[C@@H]2CC[C@H](N(C)C)[C@@H](C)O2)/C=C/C=C/C[C@@H](C)OC(=O)C[C@H]1OC(C)=O | inactive
O=C(OCC(COC(=O)c1cccnc1)(COC(=O)c1cccnc1)COC(=O)c1cccnc1)c1cccnc1 | inactive
O=C(O)Cn1cnnn1 | inactive
NC(=O)COCCN1CCN(C(c2ccccc2)c2ccc(Cl)cc2)CC1 (stereo not given) | inactive
CC(C)C(=O)OCc1cccc(OC(=O)[C@@H]2N3C(=O)[C@@H](NC(=O)Cc4ccccc4)[C@H]3SC2(C)C)c1 | inactive
CO[C@]1(NC(=O)CSC(F)F)C(=O)N2C(C(=O)O)=C(CSc3nnnn3CCO)CO[C@H]21 | inactive
CCCC(=O)OCOC(=O)C1=C(C)NC(C)=C(C(=O)OC)C1c1cccc(Cl)c1Cl (stereo not given) | inactive
Cc1cccc(C)c1NC(=O)c1ccc(N)cc1 | inactive
O=[N+]([O-])c1nccn1CO[C@@H](CO)[C@H](O)CO | inactive
C[N+](C)(CCOc1ccccc1)Cc1cccs1 | inactive
Cc1cc2nc3ccc(=[N+](C)C)cc-3sc2cc1N | inactive
O=C(CS(=O)Cc1ccco1)NC/C=C\COc1cc(CN2CCCCC2)ccn1 (stereo not given) | inactive
CCn1ccc(NS(=O)(=O)c2ccc(N)cc2)nc1=O | inactive
CCCN(CCC)C(=O)C(CCC(=O)OCCCN1CCN(CCOC(=O)Cc2c(C)n(C(=O)c3ccc(Cl)cc3)c3ccc(OC)cc23)CC1)NC(=O)c1ccccc1 (stereo not given) | inactive
CCS(=O)(=O)c1ccc(OC)c(C(=O)OC)c1 | inactive
CCCCNc1ccc(C(=O)OCCN(CC)CC)cc1 | inactive
CC1(C)O[C@@H]2C[C@H]3[C@@H]4CCC5=CC(=O)C=C[C@]5(C)[C@@]4(F)[C@@H](O)C[C@]3(C)[C@]2(C(=O)CO)O1 | inactive
